# Experimental data as given in PubChem BioAssay AID1159506 (National Center for Advancing Translational Sciences (NCATS), 2015).
# Over roughly 59,000 sequences, the read-out has its median near -0.00055; the lowest 2% begin near -2. Only a selection was taken, and the lowest values are over-represented in it overall.
# Test: Identification of proteins required for the processing of the EWS-FLI1 nascent transcript;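 also: robust z of luciferase light less the median z of siRNAs with the same seed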
# Settings: TC32 Ewing sarcoma NR0B1-luc vs CMV-luc (EWS-FLI1 target promoter against control promoter), 48 h; screened at 20 nM (by protocol)
# Summary of the method: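 Parallel TC32-NR0B1-luc and TC32-CMV-luc reverse transfections with 20 nM siRNA in RPMI-1640/10% FBS, luciferase measured 48 h later. Seed-adjusted z-scores from normalized, z-score-MAD transformed data; AllStars negative and siGL4 controls on each plate.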
row,Sequence,seed-corrected z-score
1,UUCUUGGUGUUGUAGAAGG against AGPAT2,0.219
2,AAUUUUAUCACCCAGAAAC against FCGR2B,0.134
3,AAUGGGAAAAGAAUUGCUU against IGFBP7-AS1,0.0752
4,UCAAUGCUCAGGGAACUGC against C1orf216,2.53
5,AUGGCUUCAACAAGCAUCU against HGH1,-0.109
6,AAAGUUCUCGAAAUGCUUC against GLOD4,-0.0199
7,UAGCCUAGGAGAUACAUCG against COPB2,-3.63
8,UAGACUGUCACGUUGUAUG against SEZ6L,0.278
9,UCAGCUGAUUCAUUAGAGG against TRIM44,-0.356
10,AACUGUUCCAUCGACUUGG against RASAL1,-0.492
11,UGCGAUUGAAUAUUCUACG against CSRNP3,-2.35
12,UAGGAUACAUUGCUGAUGC against CASC1,-0.353
13,UUCCUGAUUAGUAAUGUCG against RAB5B,0.136
14,UUCCCAUACCCUAUGGUCG against KCNK10,-0.13
15,UGCACAUCCUUGUCUAUGC against SGSM2,0.184
16,UUUGCUAUAAUCCACCUCC against IK,-3.11
17,UACUAUGUCUUCAAGAUCC against CD99L2,0.481
18,UUCUGGAUUAGAAAGGUUC against NKRF,0.43
19,UCAUGGUCCGAAGCUGGUG against LHX2,-2.03
20,UCCGAUACCGACAAUAACC against ADAM7,0.224
21,UCCUGGAUGCGAUUUAUGG against DDRGK1,-0.145
22,AAUUCAUCCAUGAUUCUGC against FAM134B,-0.291

row,Sequence,seed-corrected z-score
1,AAGCUUGCCAAUACCCUGG against RPLP2,-2.77
2,AACCGAUUCAUGACCACCG against AQP5,0.51
3,UCUACAUCAAUCAAAUAUC against DUSP11,1.23
4,UCUCGAGUUAUGUGGUUGG against RAD51D,0.265
5,ACCUUGAUGGUUUUUGAUG against LOC649294,0.0918
6,UGAAAAGCGCUGCUUAACC against PRSS45,0.905
7,UCAGGUACGACUUUCGAUA against C1orf109,-1.21
8,UACUUGUUGAGUGUCUCAG against CXCR1,-1.52
9,UGCUCAAUCUGAUAGAUGG against TP63,-0.257
10,AAAGUAGUCACCUGGACCA against ODF3,-2.14
11,UAGGCGAAUACAGUUAGGG against PRDM11,-0.0836
12,UGUAGGAACACUCAUCACC against KCNA4,-2.42
13,UCUCAGGACUUAUAGCUGG against CEACAM3,0.106
14,AUAGGUGCGACUCUCAUCC against SYMPK,-2.35
15,UGAUUUCUGACCUCCAUUC against TMEM43,1.18
16,UCCAUUGCAAUUGUGCCCA against MAGEA4,-0.0267
17,UGAAUGUCUUGCGAUUUGC against CADM2,0.122
18,AAACAGGAAGGUGCUAUCG against GALT,-0.3
19,AUAGGGUAUAGCUCCAGUC against CIART,1.2
20,UUGGAAUACAUUGCCGUUC against SSR1,-0.807
21,AUAGCAAUCAUAUUCACGG against LIG4,-0.537
22,UAAGCUGCGUGUUUUUAUC against TRIM14,-2.45

row,Sequence,seed-corrected z-score
1,UUCAUAACUCUGUUGUGCC against FNBP1L,0.0737
2,UAUCUGAGGAGUUCUGACC against SLC22A2,0.452
3,AAGGUGAUAAGUACAGUCA against LINC00977,0.26
4,ACAGGGUUAAAAUUGUCCG against M6PR,-0.318
5,UCGCUUGCAAAUAAUCUGC against ULK2,-0.141
6,UUGCCGUAGACAGCAUGGG against GPR173,-0.733
7,UUCCAGUUAAACUGUAGCC against LOC643770,-2.78
8,UUUCAUAUGUGAAUCCUCC against TCN2,0.641
9,ACUGGUAUUUGACAAGUCC against SGOL2,-0.0318
10,UGGGAUUCAAGAUCUCCUC against NGEF,-3.75
11,UUCUGUGGAAGAUUUCUGG against TOP3A,-0.163
12,UGCACGAUCCGUUUGCUUC against RNASE11,-0.108
13,AUUGUAUCCUGCUGAGUCC against FOXJ2,-0.984
14,UGACGUGAUAGCUUGAACC against EXPH5,0.908
15,AAUGUAGUAAAUGCAAGUU against C3orf79,-0.0591
16,AAGCGGAAAAUCUUGAUGC against SLC26A2,0.168
17,UUAUGUUUUCCUACUCCAC against TCEAL1,-2.4
18,UUGGGAGUGAAAACAGAGG against OR8B2,-3.41
19,ACAGUUCUCGCAGUACUGG against GPANK1,-0.197
20,UUCAGUACAUCUCUGCAGG against RDH12,0.532
21,UACGAAUCAAACCAAGAUC against RASGRP3,-0.4
22,UUCACGAGUAGAGAUGUGG against ULK4,-0.0896

row,Sequence,seed-corrected z-score
1,AAAGGCUUAAUUUUUACCU against TOMM7,1.3
2,UUGUAGAUGCUGAAUGUCC against DNAAF1,0.337
3,UCUUGUGGAUGUAAUAUGC against SIMC1,-0.283
4,UUUGCAGCCUCGGUUAUAG against PWWP2B,0.352
5,GCUUGCACGACUCACAGAC against DEFB105A,1.34
6,UUCGACUUGGUUGCAAUGG against PPBP,0.68
7,UGCCGUCUUACUCUUUGCG against C19orf53,-0.415
8,UUAACUGCUAGUGUAUUGG against TCP1,-1.18
9,UACUGUAUAGGAAACGAUC against ESPL1,-0.0398
10,AAAUGUACAGAACUAUCUC against PADI2,-2.36
11,UAAUGAGCAGUGACUCUGG against BTBD11,0.456
12,UCAUUCAUCAGGUUCAUGC against TPD52L1,1.32
13,UUCGCCUCUUGUGCUAUCG against CFAP221,0.264
14,AUCGUGCAAGGUGUUCUCC against BFSP2,0.341
15,UGCUUAACAAGAUCUGAAC against ZNF271P,-2.37
16,AAUCUUCACAUCAUUCUGG against TMEM70,-0.646
17,UGCUGUUAGUUUGUGAUGC against LOC729254,0.247
18,UCUGUGGAUACUGAUAUUC against NRG1,1.7
19,AUGGGUCAGAGAGGCAAGG against EXOSC5,-2.07
20,UAAGAAAAAGCGGAGUUCG against FZD7,0.0443
21,UGAUCUUGAACUGCACCAC against SUMO3,-0.708
22,UGUACAUAGACGGUGAGGC against CD200,0.299

row,Sequence,seed-corrected z-score
1,UUACGCAUAAUUUCCGUCA against VAMP5,-0.171
2,UAAAGGUUGAGAAACUUGA against PRPF38A,-2.42
3,UAGAGGACCUUCAUGUUGU against THY1,0.624
4,UUCCGGAUCAGAUCAUGGG against FAM118A,-0.123
5,UCGGGUGUUUUGGUCUUGC against LMOD1,-2.52
6,UUUAUGACCUCAUUAAGUC against LHCGR,0.284
7,UAUCUUCUAAUGCAAUCCU against RTP2,0.814
8,AUAGUUAAUUGAAUUUCGG against BMPR2,-0.638
9,UCUGGGAAAACAUGGUUGU against DUBR,-1.17
10,UUCUAGCUCACUGAAGUCC against PYGL,-0.371
11,UUGGUAGAUAUGAUCUUCG against TCEA3,0.375
12,AAAGAUACAGGUUAAAGGC against HIST2H2BF,-0.321
13,UGAAGGCCAACCGCUCUGU against ALG1L6P,0.486
14,UUUACGAAGUUUUUGAUAG against EML1,-0.287
15,UUCCUUGACAAGCAUAACC against CARNMT1,-0.155
16,UGUUUGAUGACAAGGGUUG against POLE2,-2.32
17,UGUGGUUCCAAGGCACGUC against CCER2,-2.12
18,UUUCAAUUUAGUUUGAUGA against LOC728147,0.0773
19,UCAGCAGAUCUUGACAGUC against LYZL6,0.253
20,AAGGAUACCAUCAUGUAGC against FZD3,0.547
21,UAAAGAGUGGUGUUGGUGG against RSPH3,-0.756
22,UUACCUAUCCCUGAGACAC against MICAL2,0.383

row,Sequence,seed-corrected z-score
1,UUUCUGCACAGGAAUAUCG against CD37,-3.03
2,UGAGUUUCCAUGCAUAGGA against GOLGA7,-3.67
3,UUGGUGACUGUGCGCAUCC against TACR2,-0.41
4,AAAGGAGCAUAAAUUUAGU against LOC400867,2.06
5,UGAUAACCCACAUUGAAGG against DEGS1,-0.494
6,AAUGUUGACACGUCUCCUG against TOB1,0.235
7,UAGGGAUUCCCUGUAGUUC against COLEC10,1.57
8,AAGUUUAGCAAAGACCUGC against VPS39,-2.66
9,UGGUUAUUAACCACGAAAC against DACH2,-2.55
10,UAACGGAUGGUGUGGUUUC against BCOR,-0.0753
11,ACAGAUGUCACACUCGAAG against ZNF581,0.251
12,UGGAUUGUAACCUUUCAUC against EIF2B5,-0.151
13,UGCUCUCUCAGAAUCUCGC against SPA17,-0.647
14,UUCAGUAGAAGUUUCAUCU against POLR2H,-3.55
15,UUCGGACUCAGCUUCUCCA against EXD3,0.0948
16,UAUCUUCUCACUAACACUC against PEX12,0.599
17,UCCAUGUCAUGUAAAUUUC against MR1,-0.441
18,AGUUUAUACAUUCUUUUCC against SPTLC1,-0.145
19,UUAGCUGCAUGAUACCAGG against FAM151B,-2.3
20,AUCGCAAUAAUUUCAUCUG against NOL8,-0.121
21,UAUAUGACACCUGCUGUGG against NGFR,-1.33
22,AAAGGGACGCUCAACCACC against HIST1H4K,-1.31
